Compounds without any hit were thinned out: in the full panel of roughly 79,000, 15% have a hit. Values without a mark were called inactive. The source made the active and inactive calls. Rule as the data show it: active = growth inhibition above about 70%; inactive = the rest.

The first assay is described as follows: NCI Yeast Anticancer Drug Screen. Data for the rad52 strain (AID 147).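 Also: 0% = growth of vehicle-treated control cultures.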 As to conditions: S. cerevisiae rad52 mutant growth inhibition; at 33.0 µM; active compounds read high. The gist of the method:
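Yeast strain carrying a DNA damage repair alteration was exposed to test compounds. Growth inhibition was measured relative to vehicle-treated controls.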
For the compound `O=[N+]([O-])c1cc[n+]([O-])cc1`, the growth inhibition is 32%.

`CC1(C)CC(=O)C(/C=N/c2nc(-c3ccccc3)cs2)=C(O)C1`: the growth inhibition is 41%.

With `Nc1nc(N)c2nc(CNc3ccc(C(=O)NC(CCC(=O)O)C(=O)O)cc3F)cnc2n1` (stereo unspecified), the growth inhibition was 82% (active).

Consider `COC(=O)CC1(O)C(/C=C/c2ccccc2)C(C(=O)OC)C(=O)C(C(=O)OC)C1C(=O)OC` (stereo unspecified), for which the growth inhibition is 2%.

In the case of `CC(C)(C)c1ccc(NS(=O)(=O)c2ccc(N)cc2)cc1`, the growth inhibition was 6%.

Regarding `CCN(CC)CCNc1ccc([N+](=O)[O-])c2nc3ccccc3c(N)c12`, the growth inhibition was 31%.

Regarding `CCCCN(CCCC)C(=O)/C=C/c1ccccc1`, the growth inhibition was 18%.

As for `O=c1[nH]c(-c2ccccc2)nc2c1sc1nc3ccccc3n12`, the growth inhibition was -15%.

With `O=[N+]([O-])c1ccc2c(c1)/C(=N/N=C1c3ccccc3Cc3ccccc31)c1cc([N+](=O)[O-])cc([N+](=O)[O-])c1-2`, the growth inhibition is 98% (active).

Take `CC(C)C(C)/C=C\C(C)C1CCC2C3=CC=C4CC(O)CCC4(C)C3CCC21C` (stereo unspecified): the growth inhibition was -1%.

Turning to `O=C1Nc2ccc(Br)cc2C1=Nc1ccc2c(c1)OCO2`, the growth inhibition was 10%.

For the compound `CCCCOCn1c(=O)[nH]c(=O)c2cc(Br)ccc21`, the growth inhibition was -6%.

Take `Cc1ccc(S/C(=C\C(=O)O)c2ccccc2)cc1`: the growth inhibition was 28%.

For `O=[N+]([O-])/C=C/c1cc(Cl)c(/C=C/[N+](=O)[O-])cc1Cl`, the growth inhibition was 91% (active).

As to `Cc1cc(S(=O)(=O)Nc2nnc3cnc4ccccc4n23)c(S)cc1Cl`, the growth inhibition is 17%.

With `O=C(/C=C/c1cc(Cl)cc(Cl)c1O)c1cccc(O)c1`, the growth inhibition was 98% (active).

As for `NC1CCCCC1N.Nc1c(N=Nc2ccc(-c3ccc(N=Nc4cc(S(=O)(=O)[O-])c5ccccc5c4N)cc3)cc2)cc(S(=O)(=O)[O-])c2ccccc12.[OH3+].[OH3+].[Pt+4]`, the growth inhibition was 80% (active).

As to `COC(=O)CCC(NC(=S)N/N=C(\C)c1ccccn1)C(=O)OC` (stereo unspecified), the growth inhibition was 61%.

For `NC(=O)C(=O)NNc1ccccc1`, the growth inhibition was 85% (active).

As to `COc1cc(C2SCC(=O)N2c2ccc(-c3ccc(-n4c(-c5ccccc5)nc5ccccc5c4=O)cc3)cc2)ccc1O` (stereo unspecified), the growth inhibition is 6%.

Regarding `COc1ccc(/C=C/c2sc3ccccc3[n+]2CCCCI)cc1OC`, the growth inhibition is 55%.

For `Cc1c(C(C)C)cc(OCCO)cc1C(C)C`, the growth inhibition is 4%.

Consider `Cc1cc(NCCCCCCCCNc2cc(C)nc3cc(N)ccc23)c2ccc(N)cc2n1`, for which the growth inhibition was 98% (active).

Turning to `C=C(Cl)COC(=O)Nc1cccc(Cl)c1`, the growth inhibition is 80% (active).

For `CC(=O)OC1CC2C(C)(C)C(=O)C=C[C@]2(C)C2CCC3(C)C(=CCC3[C@H](CO)C[C@H](O)C(=O)C(C)(C)O)[C@]12C` (stereo partly specified), the growth inhibition was 11%.

`COc1ccc(/C=C/C(=O)c2ccccc2)cc1OC`: the growth inhibition was 19%.

Consider `COc1c(O)c(C=O)c(Br)c(C=O)c1O`, for which the growth inhibition was 49%.

Regarding `O=[N+]([O-])c1cc(Cl)cnc1Br`, the growth inhibition is 92% (active).

For the compound `Cc1ccc2c(c1)C1(SC(C)C(=O)N1c1ccc(Cl)cc1)C(=O)N2` (stereo unspecified), the growth inhibition is 96% (active).

On to `COc1cc(CSc2ccc(O)cc2)cc(O)c1O`, for which the growth inhibition is 7%.

As for `Cc1ccc2c3ccc4c(c3n(C)c2c1)C(=O)C=CC4=O`, the growth inhibition is -37%.

For `O=C(Nc1ccc(Cl)cc1)Nc1nnc2nc(C(C(=O)c3cccc([N+](=O)[O-])c3Cl)c3nc4nnc(NC(=O)Nc5ccc(Cl)cc5)n4[nH]c3=O)c(=O)[nH]n12`, the growth inhibition was 4%.

Turning to `O=C(O)C1CC(c2ccccc2)=NN1c1ccccc1` (stereo unspecified), the growth inhibition is 58%.

As to `CCCCc1ccc(-n2c(C)c(COC(=O)NC)c(COC(=O)NC)c2C)cc1`, the growth inhibition is 98% (active).

`CCC(=O)c1cc(C(=O)C(=S)SC)cc(C(=O)C(=S)SC)c1`: the growth inhibition is 97% (active).

On to `CCn1c(O)c(C=Nc2ccccc2)s/c1=N/Nc1nc(-c2ccccc2)cs1`, for which the growth inhibition was 4%.

Consider `Cc1ccccc1N=C(NO)c1ccccc1`, for which the growth inhibition was 60%.

Turning to `Cc1nc2ccccc2nc1NNc1ccccc1`, the growth inhibition is 4%.

Still in this assay, the particulars now being: S. cerevisiae rad52 mutant growth inhibition; at 100.0 µM; active compounds read high.
With `O=[N+]([O-])c1cc[n+]([O-])cc1`, the growth inhibition is 98% (active).

For `CC1(C)CC(=O)C(/C=N/c2nc(-c3ccccc3)cs2)=C(O)C1`, the growth inhibition is 84% (active).

Take `Nc1nc(N)c2nc(CNc3ccc(C(=O)NC(CCC(=O)O)C(=O)O)cc3F)cnc2n1` (stereo unspecified): the growth inhibition is 89% (active).

`COC(=O)CC1(O)C(/C=C/c2ccccc2)C(C(=O)OC)C(=O)C(C(=O)OC)C1C(=O)OC` (stereo unspecified): the growth inhibition is 13%.

Turning to `CC(C)(C)c1ccc(NS(=O)(=O)c2ccc(N)cc2)cc1`, the growth inhibition is 46%.

Consider `CCN(CC)CCNc1ccc([N+](=O)[O-])c2nc3ccccc3c(N)c12`, for which the growth inhibition was 81% (active).

In the case of `CCCCN(CCCC)C(=O)/C=C/c1ccccc1`, the growth inhibition is 93% (active).

Consider `O=c1[nH]c(-c2ccccc2)nc2c1sc1nc3ccccc3n12`, for which the growth inhibition is -18%.

As to `O=[N+]([O-])c1ccc2c(c1)/C(=N/N=C1c3ccccc3Cc3ccccc31)c1cc([N+](=O)[O-])cc([N+](=O)[O-])c1-2`, the growth inhibition was 96% (active).

For `CC(C)C(C)/C=C\C(C)C1CCC2C3=CC=C4CC(O)CCC4(C)C3CCC21C` (stereo unspecified), the growth inhibition is 17%.

`O=C1Nc2ccc(Br)cc2C1=Nc1ccc2c(c1)OCO2`: the growth inhibition was 2%.

`CCCCOCn1c(=O)[nH]c(=O)c2cc(Br)ccc21`: the growth inhibition is -10%.

Take `Cc1ccc(S/C(=C\C(=O)O)c2ccccc2)cc1`: the growth inhibition was 46%.

Regarding `O=[N+]([O-])/C=C/c1cc(Cl)c(/C=C/[N+](=O)[O-])cc1Cl`, the growth inhibition is 89% (active).

With `Cc1cc(S(=O)(=O)Nc2nnc3cnc4ccccc4n23)c(S)cc1Cl`, the growth inhibition was 43%.

Consider `O=C(/C=C/c1cc(Cl)cc(Cl)c1O)c1cccc(O)c1`, for which the growth inhibition is 99% (active).

On to `NC1CCCCC1N.Nc1c(N=Nc2ccc(-c3ccc(N=Nc4cc(S(=O)(=O)[O-])c5ccccc5c4N)cc3)cc2)cc(S(=O)(=O)[O-])c2ccccc12.[OH3+].[OH3+].[Pt+4]`, for which the growth inhibition is 65%.

For the compound `COC(=O)CCC(NC(=S)N/N=C(\C)c1ccccn1)C(=O)OC` (stereo unspecified), the growth inhibition was 90% (active).

Regarding `NC(=O)C(=O)NNc1ccccc1`, the growth inhibition is 98% (active).

As to `COc1cc(C2SCC(=O)N2c2ccc(-c3ccc(-n4c(-c5ccccc5)nc5ccccc5c4=O)cc3)cc2)ccc1O` (stereo unspecified), the growth inhibition is 16%.

As for `COc1ccc(/C=C/c2sc3ccccc3[n+]2CCCCI)cc1OC`, the growth inhibition was 94% (active).

Regarding `Cc1c(C(C)C)cc(OCCO)cc1C(C)C`, the growth inhibition was 77% (active).

Consider `Cc1cc(NCCCCCCCCNc2cc(C)nc3cc(N)ccc23)c2ccc(N)cc2n1`, for which the growth inhibition was 95% (active).

Turning to `C=C(Cl)COC(=O)Nc1cccc(Cl)c1`, the growth inhibition is 97% (active).

Consider `CC(=O)OC1CC2C(C)(C)C(=O)C=C[C@]2(C)C2CCC3(C)C(=CCC3[C@H](CO)C[C@H](O)C(=O)C(C)(C)O)[C@]12C` (stereo partly specified), for which the growth inhibition is 81% (active).

`COc1ccc(/C=C/C(=O)c2ccccc2)cc1OC`: the growth inhibition was 95% (active).

Turning to `COc1c(O)c(C=O)c(Br)c(C=O)c1O`, the growth inhibition is 91% (active).

For `O=[N+]([O-])c1cc(Cl)cnc1Br`, the growth inhibition is 97% (active).

As to `Cc1ccc2c(c1)C1(SC(C)C(=O)N1c1ccc(Cl)cc1)C(=O)N2` (stereo unspecified), the growth inhibition was 99% (active).

In the case of `COc1cc(CSc2ccc(O)cc2)cc(O)c1O`, the growth inhibition was 8%.

For `Cc1ccc2c3ccc4c(c3n(C)c2c1)C(=O)C=CC4=O`, the growth inhibition is 22%.

In the case of `O=C(Nc1ccc(Cl)cc1)Nc1nnc2nc(C(C(=O)c3cccc([N+](=O)[O-])c3Cl)c3nc4nnc(NC(=O)Nc5ccc(Cl)cc5)n4[nH]c3=O)c(=O)[nH]n12`, the growth inhibition is 52%.

Regarding `O=C(O)C1CC(c2ccccc2)=NN1c1ccccc1` (stereo unspecified), the growth inhibition is 95% (active).

Turning to `CCCCc1ccc(-n2c(C)c(COC(=O)NC)c(COC(=O)NC)c2C)cc1`, the growth inhibition was 93% (active).

`CCC(=O)c1cc(C(=O)C(=S)SC)cc(C(=O)C(=S)SC)c1`: the growth inhibition was 90% (active).

In the case of `CCn1c(O)c(C=Nc2ccccc2)s/c1=N/Nc1nc(-c2ccccc2)cs1`, the growth inhibition is 20%.

For the compound `Cc1ccccc1N=C(NO)c1ccccc1`, the growth inhibition is 97% (active).

Regarding `Cc1nc2ccccc2nc1NNc1ccccc1`, the growth inhibition is 24%.

The values are drawn from PubChem BioAssay (NCI).
